# The list is not random: actives were taken first. Their share in the collection is about 3.2%.
# Pol III holo inh = inhibitors of bacterial DNA polymerase III holoenzyme. reconstituted DNA polymerase III holoenzyme replication, biochemical. Potency, µM (top dose mostly 57.1 µM), without a hit: top-dose activity change, negative = inhibition. actives 0.25% (n = 71,000). AID 603; further: on the % scale 0 is the no-effect control and ±100 the full control effect
#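 Reconstituted *E. coli* holoenzyme (0.35 nM Pol III, 1 nM beta, 154 nM SSB, 2 nM primase) was preincubated with compound for 15 min at RT. Synthesis on 1.4 nM ssM13Gori ran 35 min, then was stopped with PicoGreen/EDTA and read as dsDNA fluorescence.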
# ALOX15 inhib = 15-hLO (ALOX15) enzyme inhibition; P16050; purified 15hLO-1, xylenol orange hydroperoxide absorbance; Potency, µM (highest dose often 57.1 µM), without a hit: top-dose activity change, negative = inhibition, actives largely listed as inhibitors; actives 1.4% (n = 74,000); further: on the % scale 0 is the no-effect control and ±100 the full control effect; nearly all actives have a fitted effect of over 55% in size
# Target sequence (P16050 whole entry, looked up): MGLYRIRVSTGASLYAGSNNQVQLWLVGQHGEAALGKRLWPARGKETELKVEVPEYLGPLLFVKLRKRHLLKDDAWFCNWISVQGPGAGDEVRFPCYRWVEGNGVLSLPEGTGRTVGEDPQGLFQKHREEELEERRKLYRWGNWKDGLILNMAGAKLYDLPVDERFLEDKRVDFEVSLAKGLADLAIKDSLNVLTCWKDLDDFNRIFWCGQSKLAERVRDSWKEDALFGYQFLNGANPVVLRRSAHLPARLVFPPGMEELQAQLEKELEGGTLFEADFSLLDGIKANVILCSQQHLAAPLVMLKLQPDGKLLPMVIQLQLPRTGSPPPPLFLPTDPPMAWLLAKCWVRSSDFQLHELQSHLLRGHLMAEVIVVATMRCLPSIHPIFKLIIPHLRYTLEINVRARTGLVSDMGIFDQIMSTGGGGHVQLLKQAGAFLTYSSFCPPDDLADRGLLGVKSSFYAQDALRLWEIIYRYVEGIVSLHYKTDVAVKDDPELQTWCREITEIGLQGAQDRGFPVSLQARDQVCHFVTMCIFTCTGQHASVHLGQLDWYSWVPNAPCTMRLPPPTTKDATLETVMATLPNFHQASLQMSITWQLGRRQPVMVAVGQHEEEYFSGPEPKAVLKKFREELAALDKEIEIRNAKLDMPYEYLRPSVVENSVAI
#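 Hydroperoxide formed from arachidonic acid (50 uM) by purified human 15hLO-1 (40 nM) oxidizes ferrous iron, and the ferric-xylenol orange complex is read at 573 versus 405 nm. Compounds were preincubated 15 min; reaction ran 6 min at room temperature.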
# Caspase-7 inhib = blocks human caspase-7 allosterically or competitively; P55210; recombinant caspase-7, Ac-DEVD-AFC fluorescence rate; Potency, µM (titrated, usually from 57.5 µM), for the others: at the highest dose activity change, negative = inhibition, hits mostly inhibitors; actives 0.02% (n = 75,000); AID 889; active means well fitted inhibition curve with a large enough effect in the main read-out, with a control signal flat, not every such curve was filed as active; inconclusive means small, poorly fitted or top-dose-only effect, or a change in a side signal; further: % of control where 0% means no effect
# Tau fil binding = tau filament binding; P10636; recombinant tau filaments, thioflavin S fluorescence, 15 h; filaments grown with octadecylsulfate alongside compound; Potency, µM (series often up to 57.1 µM), without a hit: top-dose activity change, negative = inhibition; actives 2% (n = 71,000); AID 596;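 further: on the % scale 0 is the no-effect control and ±100 the full control effect; actives lower thioflavin S fluorescence by blocking filaments or displacing dye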
#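 His-tagged recombinant human tau (exons 2, 3 and 10 included), 1 uM, was induced to fibrillize by 30 uM sodium octadecylsulfate with compound present. After 15 h at 37 C, thioflavine S fluorescence (ex 450, em 510 nm) was read.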
# Casp1 inh = blocks human caspase-1 allosterically or competitively; P29466; actives 0.03% (n = 75,000); AID 900; Potency, µM (highest dose often 57.5 µM), without a hit: at the highest dose activity change, negative = inhibition, actives largely listed as inhibitors; Caspase-1 enzyme, Ac-WEHD-AFC fluorogenic rate;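 further: plate controls were vehicle for no effect and no substrate for full effect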
# * hit, by the source's call; i = inactive; ? = inconclusive; · = no result given; ! = not active in a repeat; [ ] = another dose, or the depositor's remark. Unless noted, the call rests on the fitted dose curve; in most records, active means well fitted curve in the direction sought with a large enough effect; inconclusive means small, poorly fitted or top-dose-only effect, or another doubt; inactive means no such curve, though single readings can be large; an effect the other way counts as inactive or inconclusive. Potency means the concentration at half of the fitted maximal effect.
SMILES,Pol III holo inh,ALOX15 inhib,Caspase-7 inhib,Tau fil binding,Casp1 inh
COc1ccc(CCNC(=O)CC2Nc3ccccc3NC2=O)cc1 (stereo unspecified),-5.8%,-1.3%,-7.4%,12.6µM*,-5.7%
O=S(=O)(O)c1ccc(NN(c2c(O)ccc3ccccc23)S(=O)(=O)O)cc1,-11.8%[11.4 µM],22.1%[11.4 µM],-2.5%[11.5 µM],-4.9%[11.4 µM],5.3%[11.5 µM]
COc1cc(C(=O)Nc2nnc(-c3sccc3C)s2)cc(OC)c1OC,-2.9%,20µM*,-21.3%,-6.7%,?
COc1cc(N)ccc1Cc1ccc(N)cc1OC,-6.6%,-2.2%,-0.1%,25.1µM*,0.0%
N#Cc1nc(-c2ccc(F)cc2)oc1NCc1cccc2c1OCO2,-1.7%,12.6µM*,-2.8%,260.8%,-3.5%
COc1ccc(-n2c(C)cc(C(=O)CSc3nn4c(=O)c(C(C)(C)C)nnc4s3)c2C)cc1,-7.7%,-2.2%,-2.2%,20µM*,-2.1%
CN(C)C=O,3.6%,1.8%,0.9%,-6.0%,·
Cc1nc(N2CCN(c3ccccc3)CC2)c2c3c(sc2n1)CCC3,0.1%,?,-1.1%,33.9%,-0.2%
CCOC(=O)Cn1cc(C(=O)c2ccco2)c2ccccc21,-0.9%,3.9%,0.6%,7.3%,-1.5%
COc1ccc(-n2c(=O)c(-c3ccc(Cl)cc3)nc3cnc(N4CCNCC4)nc32)cc1,-9.5%,0.6%,?,3.98µM*,·
Cc1cccc(OCCCCc2c(C)n[nH]c2C)c1C,-2.2%,-8.1%,-3.3%,15.8µM*,-3.7%
FC(F)(F)c1cc(CN2CCC3(CCNCC3)CC2)cc(C(F)(F)F)c1,-7.9%,3.3%,-1.3%,12.6µM*,-1.1%
CN(C)c1ccc(N=Nc2cccc3ccoc23)cc1,-8.2%[11.4 µM],-11.9%[11.4 µM],0.6%[11.5 µM],3.98µM*,-3.1%[11.5 µM]
CCc1ccc(C2C(C#N)=C(N)SC(N)=C2C#N)cc1,1.5%[11.4 µM],0.631µM*,-3.2%,11.8%[11.4 µM],-5.5%
CO[C@@H]1COC(=O)[C@@H](CCSC)NC(=O)C/C=C\[C@@H](C)COC(=O)CCC[C@H]1C,·,5.4%[11.4 µM],-0.5%[11.5 µM],·,1.3%[11.5 µM]
Cn1c(=O)c2c(nc(CN3CCN(Cc4ccccc4)CC3)n2Cc2ccccc2)n(C)c1=O,-1.0%,20µM*,-9.7%,?,-9.4%
C[C@@]12CC[C@@H]3[C@H](CCC4=CC(=O)CC[C@]43C)[C@@H]1CC[C@@H]2C(=O)COS(=O)(=O)c1ccc(Br)cc1,-7.3%[11.4 µM],?,-1.8%[11.5 µM],-11.1%[11.4 µM],1.9%[11.5 µM]
Cc1ccc(NC(=O)CC2Nc3ccccc3NC2=O)cc1Cl (stereo unspecified),-1.0%,-26.4%,-29.0%,20µM*,?
COc1ccc(O[C@H]2C=C[C@@H](c3ccccc3)O[C@H]2COC(=O)CC/C(C)=N\O[C@@H](C)c2cn([C@H](CO)Cc3ccccc3)nn2)cc1,·,1.2%[11.4 µM],1.4%[11.5 µM],·,-1.5%[11.5 µM]
CCN1C(=O)[C@H]2[C@@H]3[C@H](O)[C@H](O)CC(=O)[C@H]3CC[C@H]2C1=O,·,3.4%[11.4 µM],0.5%[11.5 µM],·,-2.9%[11.5 µM]
CCn1c(Cc2ccccc2)nnc1SCC(=O)Nc1nc2ccccc2s1,0.2%,25.1µM*,-2.8%,7.3%,-0.2%
COc1ccc([C@@H](C)c2cc3c(cc2O)OCO3)cc1,-2.5%[11.4 µM],3.16µM*,2.4%[11.5 µM],-4.6%[11.4 µM],1.6%[11.5 µM]
CC(C)[C@@H](CC(=O)N[C@@H]1CCCC[C@H]1C(=O)N[C@H](CC(=O)N[C@@H](CCC(=O)O)CC(=O)O)Cc1c[nH]c2ccccc12)NC(=O)C[C@H](Cc1ccccc1)NC(=O)[C@@H]1CCCC[C@H]1N,-3.6%,·,·,0.0%,·
O=c1[nH]c2ccc(Cl)cc2c(-c2ccccc2)c1CN1CCOCC1,-27.7%,?,-2.2%,12.6µM*,-3.0%
COc1cc(NS(C)(=O)=O)c(OC)cc1NC(=O)c1ccccc1,-8.0%,1.8%,-1.7%,15.8µM*,-1.2%
SMILES,Pol III holo inh,ALOX15 inhib,Caspase-7 inhib,Tau fil binding,Casp1 inh
COc1ccc(-c2coc3ccc(OC4OC(COC(C)=O)C(OC(C)=O)C(OC(C)=O)C4OC(C)=O)cc3c2=O)cc1 (stereo unspecified),·,0.9%[25.6 µM],-0.1%,·,-1.4%
C#CCCCO/N=C1/C[C@@H](O)[C@@H](O)[C@@H]2[C@@H]3C(=O)N(C(C)(C)C)C(=O)[C@H]3CC[C@H]12,·,-1.0%[11.4 µM],0.0%[11.5 µM],·,-9.0%[11.5 µM]
CN1CCN(c2ncc3nc(-c4ccccc4)c(=O)n(C4CC4)c3n2)CC1,-6.3%,-3.9%,?,1.0%,·
c1ccc(C2=NN[C@@H]3c4ccccc4-c4ccccc4N3C2)cc1,-15.4%[11.4 µM],?,0.5%[11.5 µM],3.98µM*,2.3%[11.5 µM]
CC(C)[C@@H]1NC(=O)[C@H](CCCCN)NC(=O)[C@H](Cc2c[nH]c3ccccc23)NC(=O)[C@H](Cc2ccc(O)cc2)NC(=O)[C@H](C)N(C)C(=O)[C@H](Cc2ccccc2)NC1=O,6.0%,-8.3%,2.5%,-6.9%,1.7%
O=C(O)[C@@H]1Cc2c([nH]c3ccccc23)[C@@H](CCCCO)N1,-7.6%[11.4 µM],-4.6%[11.4 µM],0.1%[11.5 µM],43.9%[11.4 µM],-2.6%[11.5 µM]
O=C1c2ccccc2C(Nc2cccnc2)N1Cc1ccc2c(c1)OCO2 (stereo unspecified),-1.8%,11.4%,1.3%,-2.3%,0.1%
COc1ccc(CCN(C)CCC[C@@](C#N)(c2cc(OC)c(OC)c(OC)c2)C(C)C)cc1OC,2.7%,-2.8%,0.3%,-21.9%,-1.4%
O=C(O)CNC(=O)c1ccccc1O,-9.5%[11.4 µM],-9.4%[11.4 µM],0.6%[11.5 µM],3.8%[11.4 µM],0.6%[11.5 µM]
CCCCCCCCCCCCC/C=C\[C@H](O)[C@H](N)CO,-5.7%,·,·,-11.6%,·
COc1ccc(OC)c(Nc2cc(C)nc3ccccc23)c1,-1.8%,0.5%,1.1%,10.6%,1.4%
CN(C)c1ccc(NC(=O)CN2CCC(C(=O)c3ccc(F)cc3)CC2)cc1,-0.7%,-4.4%,0.6%,15.8µM*,-1.2%
CCOC(=O)c1cc2c(=O)n3ccccc3nc2n(Cc2ccccc2)c1=N,-2.2%,-8.8%,?,1.58µM*,·

# Screening data deposited in PubChem by National Center for Advancing Translational Sciences (NCATS).
